We go through 38 molecules from PubChem BioAssay (NCI).

SMILES strings stand for the structures. Compounds without any hit were thinned out: in the full panel of roughly 83,000, 20% have a hit.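 Compound tested at a single concentration for 48 hours in 96-well plates; a percent growth value below 10 was scored as active.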 Unmarked numbers belong to inactive results. Calls of active or inactive are those of the source.

In the first assay the test system is T-47D breast. Briefly: NCI-60 one-dose screen, 48 h (100 = growth as untreated, 0 = no growth, -100 = all killed). As to conditions: 10 µM unless noted.
As to `COc1ccc(CNCCN2C(=O)c3ccc4c5c(ccc(c35)C2=O)C(=O)N(CCNCc2ccc(OC)cc2)C4=O)cc1`, the growth was -19% (active).
Take `COc1cc2nnn3c4ncccc4c(N=O)c3c2cc1OC`: the growth is 51.8%.
`CC1(c2ccccc2)NC(=O)N(CC(=O)Nc2cccc(I)c2)C1=O` (stereo not drawn): the growth was 81.5%.
In the case of `Cn1ncc2c(Nc3ccccc3Cl)nc(Cl)nc21`, the growth is 99.7%.

In another assay the test system is BT-549 breast. Described as above. As to conditions: 10 µM unless noted.
Consider `Cc1cc(C)c(C=O)c(C)c1`, for which the growth is 91.4%.
As for `CS(=O)(=O)Nc1cc(-c2ccc3ncnc(Nc4ccc5[nH]ncc5c4)c3c2)cnc1Cl`, the growth is 69.3%.
The same measure, in the same setting: for `O=c1[nH]c2c(s1)CCCC2CN1CCCCC1` (stereo not drawn) the value was 72.6%.
As to `CCCc1cc2c(cc1Br)OCO2`, the growth was 82.7%.
`CCN(CCNc1cc(OC)cc2cccnc12)CCc1ccccc1`: the growth is 87.6%.
Take `Cc1c([N+](=O)[O-])cc(C(C)(C)C)cc1[N+](=O)[O-]`: the growth is 102%.
As to `COc1ccccc1/C=C1\Oc2cc(OCCCN3CCCC3)ccc2C1=O`, the growth is 94.8%.
Consider `O=C(O)CNC(=O)CN1C(=O)c2ccccc2C1=O`, for which the growth was 89.5%.
Same read-out and setting: for `CCN(CC)CCCC(Nc1c2ccc(Cl)cc2nc2ccc(OC)cc12)c1ccc(Cl)cc1` (stereo not drawn) the value was 43.4%; for `COc1cc(CNC(=O)CCCCC[P+](c2ccccc2)(c2ccccc2)c2ccccc2)c(OC)c2c1OCO2`, 37.8%; for `COc1cccc2cc(-c3cc4ccccc4[nH]3)/c(=N/C(=S)Nc3ccc(C)cc3)oc12`, 89.6%.
The same measure, in the same setting: in the case of `COc1cc(NCC(O)CN(CC(C)C)C2CCCC2)c2ncccc2c1` (stereo not drawn) it was 89.5%; in that of `CCCCCCCCN1C(=O)/C(=c2\sc3n(c2=O)C2C(NN=3)N(CC)C(=O)N2CC)c2ccccc21` (stereo not drawn), 86.9%.
Regarding `O=C(Nc1ccccc1)Oc1ccccc1-c1ccccc1`, the growth was 76.3%.
Turning to `COc1cc(NCC(O)CN(CC(C)C)CC(C)C)c2nc(C)ccc2c1` (stereo not drawn), the growth was 90.9%.
As for `O=C(Nc1ccc(F)cc1)c1c(NC(=O)C(F)(F)F)sc2c1CCCCC2`, the growth was -2.41% (active).
Turning to `O=C(/C=C\c1ccc(OCCCCCC[P+](c2ccccc2)(c2ccccc2)c2ccccc2)cc1)c1ccc2c(c1)OCCO2`, the growth is -16.9% (active).
The same measure, in the same setting: in the case of `CCC(C)N(CCNc1cc(OC)cc2cccnc12)CCC(C)C` (stereo not drawn) it was 90.8%; in that of `COC(=O)Nc1ccc(NC(=O)OC)cc1`, 84.6%; in that of `CCCCCCCCCCCCCCCCCCOc1ccccc1N`, -5.26% (active).
Same read-out and setting: in the case of `CCN1C(=O)N(CC)C2NC(SC)=NC21` (stereo not drawn) it was 103%; in that of `Cc1ccccc1C(c1ccccc1)c1ccccc1C`, 86.1%.
With `CCNC(=O)c1[nH]cc(-c2ccc(OC)cc2)c1-c1cc(OC)cc(OC)c1`, the growth was 90.2%.
As to `CN(C)Cc1c(-c2ccccc2)[nH]c2ccccc12`, the growth is 75.3%.
Same read-out and setting: in the case of `O=C(Nc1cccc(Cl)c1)Oc1c(Br)c(Br)c(Br)c(Br)c1Br` it was 79.5%.
With `COc1ccc(Cl)cc1NC(=O)c1c(NC(=O)C(F)(F)C(F)(F)F)sc2c1CCCCC2`, the growth was -4.71% (active).
The same measure, in the same setting: for `COc1ccc(-c2c[nH]c(C(=O)O)c2-c2cc(OC)c3c(c2OC)OCO3)cc1` the value was 103%; for `COc1cc(-c2cc(=O)oc3cc(O)ccc23)c(OC)c2c1OCO2`, 90.9%.
Same read-out and setting: in the case of `COc1cc(NCCCN(CC(C)C)CC(C)C)c2ncccc2c1` it was 80.4%.
The same measure, in the same setting: in the case of `CCN(CC)S(=O)(=O)c1cccc([N+](=O)[O-])c1` it was 79.1%; in that of `COc1cc(NCCN(CC(C)C)C2CCCC2)c2ncccc2c1`, 98.8%.
With `CC(=O)OCC(=O)[C@@]1(O)CC[C@H]2[C@@H]3CC(=C(Br)Br)C4=CC(=O)CC[C@]4(C)[C@H]3C(=O)C[C@@]21C`, the growth is 73.5%.
Same read-out and setting: for `Cc1ccc(-c2c(Br)c(OC(=O)CO[C@@H]3C[C@H](C)CC[C@H]3C(C)C)c(-c3ccc(C)cc3C)c(Br)c2OC(=O)CO[C@H]2C[C@@H](C)CC[C@@H]2C(C)C)c(C)c1` the value was 85.5%; for `COc1cc(/C=C/C(=O)c2c(C)oc3nc[nH]c(=O)c23)ccc1O`, 100%.
